From PMC10726135, “HNF4α isoforms regulate the circadian balance between carbohydrate and lipid metabolism in the liver”
Over roughly 18,000 sequences, “log2 normalized intensity” has its median near 0.39; the highest 2% begin near 6.6. This excerpt belongs to a sample that is enriched for the highest values.

Each sequence was assayed against T1, HNF4alpha2 (COS-7 nuclear extract) (Homo sapiens, UniProt P41235 1-474) (assay: protein-binding microarray; COS-7 nuclear extract on double-stranded Agilent 4x180k PBM; binding buffer, salt, pH and temperature not given in the material; high values mean tight binding). Details: chain copies: 2; label: 3' end of strand 1 on the slide; dsDNA, one strand shown.
T1 sequence: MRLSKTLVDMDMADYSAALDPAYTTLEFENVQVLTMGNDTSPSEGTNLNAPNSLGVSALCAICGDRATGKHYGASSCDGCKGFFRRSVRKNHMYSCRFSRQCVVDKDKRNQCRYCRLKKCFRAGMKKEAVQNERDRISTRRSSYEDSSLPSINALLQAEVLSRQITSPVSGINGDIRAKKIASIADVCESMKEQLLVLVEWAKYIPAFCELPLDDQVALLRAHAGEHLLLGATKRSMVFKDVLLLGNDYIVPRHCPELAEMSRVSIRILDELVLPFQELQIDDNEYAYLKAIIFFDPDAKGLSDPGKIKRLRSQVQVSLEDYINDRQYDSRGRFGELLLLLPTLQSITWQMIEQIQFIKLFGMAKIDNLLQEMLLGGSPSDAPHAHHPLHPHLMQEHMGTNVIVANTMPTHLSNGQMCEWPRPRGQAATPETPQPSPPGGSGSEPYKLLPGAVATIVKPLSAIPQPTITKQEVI
Outline: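 Double-stranded oligonucleotides of ~60 nt, representing ~44,000 test sequences in quadruplicate, made up a custom Agilent SurePrint G3 4x180k array. Nuclear extracts from COS-7 cells transiently transfected by CaPO4 with a human HNF4α isoform expression vector were applied, and bound HNF4α was imaged at 2-µm resolution on an Agilent G2565CA scanner. Binding signal refers to the background-corrected, normalized gProcessedSignal output of Agilent software.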
“TATGTGATCAGATGTGGACAATCATTGTGCGCCTAGGGAGATTAGAGTATCGGTCGA” showed a binding signal of 1.53 log2 normalized intensity. “TTGAAAGTTTGGTGGACTTTGGCCGTGAAGGCCTAGGGAGATTAGAGTATCGGTCGA” was tested, and the binding signal was 6.79 log2 normalized intensity. “CAAGCTTGATCCAGGATCCTTCTTGACCAGGCCTAGGGAGATTAGAGTATCGGTCGA” showed a binding signal of 0.316 log2 normalized intensity. With “CCAGTTTTCCCAAAGGAGCTTTATTGGTTCGCCTAGGGAGATTAGAGTATCGGTCGA” the binding signal was 1.5 log2 normalized intensity. “TAGAAGCAGTGGGACAAAGGTCACAGGAAAGCCTAGGGAGATTAGAGTATCGGTCGA” showed a binding signal of 4.42 log2 normalized intensity. Sequence “ACACACAATAAGGACTTTGGACCGTCTTGTGCCTAGGGAGATTAGAGTATCGGTCGA” has a binding signal of 7.27 log2 normalized intensity. Sequence “AGCTGACGCCCCACCCCCTCCACCCCTGCCGCCTAGGGAGATTAGAGTATCGGTCGA” has a binding signal of 6.82 log2 normalized intensity. “ATCTCTAAGCTACTGAAAATGACCTTTGTTGCCTAGGGAGATTAGAGTATCGGTCGA” gave a binding signal of 6.11 log2 normalized intensity. Work on “ATGGTCAGTGTTGATAAGAAAGCTGCAGTCGCCTAGGGAGATTAGAGTATCGGTCGA” yielded a binding signal of 0.747 log2 normalized intensity. Work on “TTGAAGTGACTAAATGAGAAGAAATGATGGGCCTAGGGAGATTAGAGTATCGGTCGA” yielded a binding signal of 1.69 log2 normalized intensity. “AGAAGGAAAAGGCCTGACCTTTGCCCTCTGGCCTAGGGAGATTAGAGTATCGGTCGA” showed a binding signal of 10.1 log2 normalized intensity. “GAGTCTTAGGGAGGGGCCAGGACAAAGGTCGCCTAGGGAGATTAGAGTATCGGTCGA” showed a binding signal of 5.72 log2 normalized intensity. In the case of “GGCTTGTACCTTGACCTTCTCTGTTAACCCGCCTAGGGAGATTAGAGTATCGGTCGA”, the binding signal is reported as 4.27 log2 normalized intensity. Work on “TGATTTGTATGATCTTGGGTATATCCTTTAGCCTAGGGAGATTAGAGTATCGGTCGA” yielded a binding signal of 1.54 log2 normalized intensity. Sequence “TTAGCTTCCTCCCTTGGAATGTGACCTTAGGCCTAGGGAGATTAGAGTATCGGTCGA” has a binding signal of 4.12 log2 normalized intensity. In the case of “TTGCACTGCTCAGGGTGGGGTCTCGCTGCTGCCTAGGGAGATTAGAGTATCGGTCGA”, the binding signal is reported as -0.755 log2 normalized intensity. “GCTCCCTCCCCTCCTCCCTTGCTCACCCCAGCCTAGGGAGATTAGAGTATCGGTCGA” gave a binding signal of 5.91 log2 normalized intensity. In the case of “ATTCCTAAGTTCCAAAGGCCATCCACATTCGCCTAGGGAGATTAGAGTATCGGTCGA”, the binding signal is reported as 1.84 log2 normalized intensity. “ATCAGTGTACCTGTCCCTACTCAATTATCAGCCTAGGGAGATTAGAGTATCGGTCGA” showed a binding signal of -0.287 log2 normalized intensity. Work on “GGGTGAAAGGGACTCATCTCCAAACGAGACGCCTAGGGAGATTAGAGTATCGGTCGA” yielded a binding signal of -0.986 log2 normalized intensity. In the case of “GGGCATGGACTTTGGAATTAAGGAGATTTGGCCTAGGGAGATTAGAGTATCGGTCGA”, the binding signal is reported as 4.96 log2 normalized intensity. Sequence “ACCTTGTGCAGTATCCCAGGGACTTACTCAGCCTAGGGAGATTAGAGTATCGGTCGA” has a binding signal of -0.811 log2 normalized intensity. With “AGCCACCGCGCCCCGCCCCCAGTGCACCTTGCCTAGGGAGATTAGAGTATCGGTCGA” the binding signal was 5.11 log2 normalized intensity. In the case of “TCACTGTAACCTTTGCCCCCCAAGTTGAAGGCCTAGGGAGATTAGAGTATCGGTCGA”, the binding signal is reported as 6.72 log2 normalized intensity. “GTTTACTCATGTGGTCCTAAGACTGACCTTGCCTAGGGAGATTAGAGTATCGGTCGA” gave a binding signal of 3.77 log2 normalized intensity. “CAGAACAAAGTCCAGTAAGGACAGTTCCAGGCCTAGGGAGATTAGAGTATCGGTCGA” gave a binding signal of 2.29 log2 normalized intensity. With “GCTTCTCTTGGACCTCAATGTGCTCATCCAGCCTAGGGAGATTAGAGTATCGGTCGA” the binding signal was 0.722 log2 normalized intensity. In the case of “AGATTTGAATATGTACATGGACTTTGAACCGCCTAGGGAGATTAGAGTATCGGTCGA”, the binding signal is reported as 10.3 log2 normalized intensity. “GGCGCCGCTCTGAGTGACCTTTCACCCGCGGCCTAGGGAGATTAGAGTATCGGTCGA” was tested, and the binding signal was 6.81 log2 normalized intensity. “ACAGATGTAGACATTGGAATGCGGGCTCCAGCCTAGGGAGATTAGAGTATCGGTCGA” showed a binding signal of -0.394 log2 normalized intensity. “ACCACATTCTCACCACTAGGAAACTGACCTGCCTAGGGAGATTAGAGTATCGGTCGA” was tested, and the binding signal was 3.23 log2 normalized intensity. “GAATTTCATTTTGCTCTTTGTTCAGATACAGCCTAGGGAGATTAGAGTATCGGTCGA” gave a binding signal of 1.33 log2 normalized intensity. For “GTGCTGACCTCCTGTCTCATCCTGTGACCAGCCTAGGGAGATTAGAGTATCGGTCGA”, the binding signal was 1.42 log2 normalized intensity. With “AATTCCAGTTTGGACTTTGATCCTGATGACGCCTAGGGAGATTAGAGTATCGGTCGA” the binding signal was 9.15 log2 normalized intensity. “CCCATCCAAAGGTCAGCAATCTCAAAGACTGCCTAGGGAGATTAGAGTATCGGTCGA” was tested, and the binding signal was 2.36 log2 normalized intensity. Sequence “AGTAACCTGACCCCCAGTGGAATGTGCCCTGCCTAGGGAGATTAGAGTATCGGTCGA” has a binding signal of 3.87 log2 normalized intensity. For “TAAGCTACTGAAAATGACCTTTGTTCCCTGGCCTAGGGAGATTAGAGTATCGGTCGA”, the binding signal was 8.2 log2 normalized intensity. “CAGTGGTAATGGAGCTGAAACTATAAACTTGCCTAGGGAGATTAGAGTATCGGTCGA” was tested, and the binding signal was -0.653 log2 normalized intensity. For “TGGGTGGGGGAAGTGTGGTCAAGGGTCAGTGCCTAGGGAGATTAGAGTATCGGTCGA”, the binding signal was 4 log2 normalized intensity. “GGTGGACTTTGTAGCTCAAACAGTCTAAAAGCCTAGGGAGATTAGAGTATCGGTCGA” was tested, and the binding signal was 2.3 log2 normalized intensity. “ACTGTAACCTTTGCCCCCCTGGGCTCAAGCGCCTAGGGAGATTAGAGTATCGGTCGA” gave a binding signal of 5.81 log2 normalized intensity. With “TACCCCTGTGGTTGACCTTTAGTCTCTAGCGCCTAGGGAGATTAGAGTATCGGTCGA” the binding signal was 6.48 log2 normalized intensity. In the case of “GTGAACTTTGCCCTCTCTTTCTGGAACCTAGCCTAGGGAGATTAGAGTATCGGTCGA”, the binding signal is reported as 5.08 log2 normalized intensity. In the case of “AAAATTAAGGTTCAAAGGGAAAAAATAATCGCCTAGGGAGATTAGAGTATCGGTCGA”, the binding signal is reported as -0.757 log2 normalized intensity. Sequence “AGCCTCTCACAGTAGCCCAGGTCCTTTGGTGCCTAGGGAGATTAGAGTATCGGTCGA” has a binding signal of 0.178 log2 normalized intensity.
